The entries come from a sample that favours hits as a whole.
Cycloheximide cs – affects cycloheximide protein synthesis inhibition readout, counter-screen; 300,000 tested, 12% active; max response, %; AID 2314; cell reporter, cycloheximide protein synthesis inhibition counterscreen; in the data active = max response mostly above about 13%, no sharp cut-off; inactive = mostly below about 14%; note: read at 38.3 µM for the half of the compounds with a filed dose; 0% is about no effect
AmpC detergent – blocks E. coli AmpC beta-lactamase in detergent assay | 370,000 tested, 0.041% active | P00811 | Potency, µM (highest dose often 114 µM), without a hit: top-dose activity change, negative = inhibition, hits mostly inhibitors | AmpC hydrolysis of nitrocefin, absorbance 480 nm, 0.01% Triton;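 note: potency is the fitted concentration of half-maximal effect; 0% = no-compound wells and -100% = no-enzyme wells; nearly all actives have a fitted effect of over 25% in size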
Target sequence (P00811 whole entry, looked up): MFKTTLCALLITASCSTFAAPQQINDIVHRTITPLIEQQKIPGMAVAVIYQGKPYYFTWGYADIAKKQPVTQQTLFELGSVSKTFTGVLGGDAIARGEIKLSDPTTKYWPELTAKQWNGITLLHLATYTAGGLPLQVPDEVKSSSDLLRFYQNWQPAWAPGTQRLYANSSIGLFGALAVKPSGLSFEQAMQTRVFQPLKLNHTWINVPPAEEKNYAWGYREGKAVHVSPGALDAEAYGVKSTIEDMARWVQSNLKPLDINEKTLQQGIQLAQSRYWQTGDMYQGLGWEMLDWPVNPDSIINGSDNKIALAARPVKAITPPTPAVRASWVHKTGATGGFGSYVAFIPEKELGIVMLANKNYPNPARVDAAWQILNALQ
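20 mM phosphate pH 7.0 + 0.01% (detergent screen) or 0.0001% Triton X-100; 5.3 nM AmpC reagent; cpd preinc 15 min RT; nitrocefin (800 uM stock) to start; A480 q20 s × 4 min; Activity was normalised to no-enzyme and no-compound control wells.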
AmpC inh no detg – AmpC beta-lactamase inhibition without detergent; AmpC nitrocefin hydrolysis, absorbance 480 nm, 0.0001% Triton; AID 485341; 330,000 tested, 0.52% active; Potency, µM (titrated, usually from 57.1 µM), inactives show at the top dose activity change, negative = inhibition, usual class: inhibitors;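 note: potency is the fitted concentration of half-maximal effect; plate controls were no compound for no effect and no enzyme for full effect; nearly all actives have a fitted effect of over 20% in size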
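AmpC (5.3 nM in the dispensed reagent) in 20 mM phosphate pH 7.0 with 0.01% (detergent screen) or 0.0001% Triton X-100 was preincubated with compounds for 15 min at room temperature. Nitrocefin was then added from an 800 uM solution, and hydrolysis was followed at 480 nm.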
AMA1 RON2 block – AMA1-RON2 (P. falciparum) interaction inhibition; 360,000 tested, 0.2% active; Potency, µM (highest dose often 58.2 µM), without a hit: top-dose activity change, negative = inhibition, most hits filed as inhibitors; AlphaScreen AMA1-biotinylated RON2 peptide binding;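 note: potency is the fitted concentration of half-maximal effect; 0% = vehicle wells and -100% = peptide control; nearly all actives have a fitted effect of over 45% in size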
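AMA1 (3D7) with his tag at 25 nM final met compounds first, then biotinylated RON2 peptide at 25 nM; detection used donor plus acceptor beads, 10 µg/mL apiece, read by AlphaScreen after 30 min at room temperature.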
Shiga inhibitor – inhibitors of Shiga toxin in Vero cells | Vero cells, Shiga toxin protein synthesis inhibition reporter | inhibition, % at 38.7 µM | 290,000 tested, 9.2% active | AID 2315; in the data active = inhibition mostly above about 28%, no sharp cut-off; inactive = mostly below about 43%; note: 0% is about no effect
SARS PLP yeast – blocks SARS-CoV papain-like protease in a yeast assay. Potency, µM (highest dose often 32.9 µM), inactives show at the highest dose activity, positive = growth rescue, most hits filed as activators. 330,000 tested, 0.19% active. S. cerevisiae expressing SARS-CoV PLpro, growth rescue. AID 485353; calls by dose curve; note: potency is the fitted concentration of half-maximal effect; 0% is about no effect; nearly all actives have a fitted effect of over 55% in size
An asterisk follows results filed as active; [ ] = another dose, or the depositor's remark. Unless noted, calls come from the whole dose curve; as a rule, active = well fitted curve in the direction sought with a large enough effect; inconclusive = small, poorly fitted or top-dose-only effect, or another doubt; inactive = no such curve, though single readings can be large; an effect the other way counts as inactive or inconclusive.

`CN(C)CCN(C)Cc1c2ccccc2c(CN(C)CCN(C)C)c2ccccc12` gave Cycloheximide cs 1, AmpC detergent 6%, AmpC inh no detg 55%, AMA1 RON2 block 0%, Shiga inhibitor 20 and SARS PLP yeast 2%.
N#C/C(=N\Nc1ccccc1[N+](=O)[O-])C(=N)N1CCCCC1 was read as Cycloheximide cs 31*, AmpC detergent 3%, AmpC inh no detg -21%, AMA1 RON2 block -13%, Shiga inhibitor 67* and SARS PLP yeast -4%.
`Nc1[nH]n(-c2c(Cl)cc(Cl)cc2Cl)c(=O)c1N=Nc1ccc(S(=O)(=O)Nc2ncccn2)cc1` gave AmpC inh no detg -18%, AMA1 RON2 block 0% and SARS PLP yeast 2%.
COc1ccc2ccccc2c1/C=N/N1C(=O)CSC1=S was read as Cycloheximide cs 0, AmpC detergent -7%, AmpC inh no detg 16µM*, AMA1 RON2 block 29%, Shiga inhibitor 2 and SARS PLP yeast -2%.
`Cc1ccccc1-c1noc(-c2ccccc2F)n1` gave Cycloheximide cs 36*, AmpC detergent -12%, AmpC inh no detg -44%, AMA1 RON2 block 32%, Shiga inhibitor 68* and SARS PLP yeast 3%.
Nc1[nH]nc2c1NN(c1ccc(Cl)cc1Cl)N2 was read as Cycloheximide cs 48*, AmpC detergent -5%, AmpC inh no detg -36%, AMA1 RON2 block -3%, Shiga inhibitor 83* and SARS PLP yeast -14%.
Screening CC(C)c1nc2ccc(C(=O)NC(C)c3ccccc3)cc2o1 (stereo not drawn) returned AmpC detergent 15%.
Screening Cc1[nH]ccc(=O)c1OCc1ccccc1 returned Cycloheximide cs 11, AmpC detergent -1%, AmpC inh no detg inconclusive, AMA1 RON2 block 5%, Shiga inhibitor -5 and SARS PLP yeast -1%.
`OC1(c2cccc(C(F)(F)F)c2)CCN(Cc2nnnn2Cc2ccccc2)CC1` gave Cycloheximide cs -4, AmpC detergent -1%, AmpC inh no detg 174%, AMA1 RON2 block -23%, Shiga inhibitor -10 and SARS PLP yeast 0%.
For CCC1CCc2c(sc(NC(=O)c3ccco3)c2C(N)=O)C1 (stereo not drawn) the results were Cycloheximide cs 30*, AmpC detergent inconclusive, AmpC inh no detg 14%, AMA1 RON2 block -3%, Shiga inhibitor 96* and SARS PLP yeast -29%.
`O=C(COC(=O)Cc1ccsc1)NCC1CCCCC1` gave Cycloheximide cs -5, AmpC detergent inconclusive, AmpC inh no detg -10%, AMA1 RON2 block 1%, Shiga inhibitor -9 and SARS PLP yeast -3%.
For Cc1ccsc1C(=O)NN=C1CCCCCC1 the results were Cycloheximide cs 51*, AmpC detergent inconclusive, AmpC inh no detg -22%, AMA1 RON2 block 50%, Shiga inhibitor 96* and SARS PLP yeast -4%.
COc1cc(N/N=C(\C)c2ccc(O)c(C)c2)nc(-c2ccccc2)n1 was read as Cycloheximide cs 21, AmpC detergent 13%, AmpC inh no detg -25%, AMA1 RON2 block -8%, Shiga inhibitor 15 and SARS PLP yeast -3%.
`Cc1ccc2nc(NC(=O)COC(=O)c3ccccn3)sc2c1` gave Cycloheximide cs 36*, AmpC detergent 1%, AmpC inh no detg -14%, AMA1 RON2 block 22%, Shiga inhibitor 119* and SARS PLP yeast -3%.
O=C(CCc1nc2ccccc2c(=O)[nH]1)NNC(=O)COc1ccccc1Cl was read as AmpC detergent -11%, AmpC inh no detg -1%, AMA1 RON2 block 87% and SARS PLP yeast 1%.
For CCOC(=O)CC1CCCCN1C(=O)c1ccc2nc(CCOC)oc2c1 (stereo not drawn) the results were Cycloheximide cs 24, AmpC detergent 2%, AmpC inh no detg -1%, AMA1 RON2 block 9%, Shiga inhibitor 10 and SARS PLP yeast 14%.
CCN1CCN(c2cc(C)c3cc(NC(=S)N4CCCC(C)C4)ccc3n2)CC1 (stereo not drawn) was read as Cycloheximide cs 33*, AmpC detergent 5%, AmpC inh no detg 85%, AMA1 RON2 block -7%, Shiga inhibitor 62* and SARS PLP yeast -6%.
For Cc1cc2ccccn2c1C(=O)Nc1ccccc1 the results were Cycloheximide cs 23*, AmpC detergent 2%, AmpC inh no detg -19%, AMA1 RON2 block -28%, Shiga inhibitor 68 and SARS PLP yeast -1%.
Cc1cccc(OCC(=O)NC(=S)N2CCCc3ccccc32)c1 was read as Cycloheximide cs 35*, AmpC detergent -2%, AmpC inh no detg -12%, AMA1 RON2 block -29%, Shiga inhibitor inactive and SARS PLP yeast -2%.
CCOc1ccc(C)cc1S(=O)(=O)Nc1cccnc1 was read as AMA1 RON2 block -2%.
For CCc1nnc(NC(=O)CCC(=O)N2CCN(c3cccc(Cl)c3)CC2)s1 the results were Cycloheximide cs -5, AmpC detergent -12%, AmpC inh no detg 92%, AMA1 RON2 block 7%, Shiga inhibitor -11 and SARS PLP yeast -5%.
For COc1cc(-c2nnc(NC(=O)CS(=O)(=O)c3ccc(F)cc3)o2)cc(OC)c1OC the results were AmpC detergent 0%, AmpC inh no detg -21%, AMA1 RON2 block 36% and SARS PLP yeast 2%.
Cc1ccc(C)c(NC(=O)CN(C)C(C)C(=O)N2CCCC2)c1 (stereo not drawn) was read as AmpC inh no detg -7%, AMA1 RON2 block 7% and SARS PLP yeast -1%.
COc1ccc(NC(=O)CSc2nc(N)c3cc4c(nc3n2)CCCC4)c(OC)c1 was read as Cycloheximide cs -3, AmpC detergent 1%, AmpC inh no detg -39%, AMA1 RON2 block 19%, Shiga inhibitor -10 and SARS PLP yeast 3%.
For c1ccc(-c2csc(Nc3ccc4c(c3)OCCO4)n2)cc1 the results were Cycloheximide cs 54*, AmpC detergent -4%, AMA1 RON2 block -3% and Shiga inhibitor 97*.
For Cc1nn(-c2ccccc2)c(/N=C/c2ccc(O)cc2)c1-c1ccccc1 the results were Cycloheximide cs 27*, AmpC detergent -13%, AmpC inh no detg -41%, AMA1 RON2 block -2%, Shiga inhibitor 45 and SARS PLP yeast -12%.
For O=C(Nc1ccc(Cl)cn1)c1cccc(OCc2ccccc2)c1 the results were Cycloheximide cs 22*, AmpC detergent -1%, AmpC inh no detg -22%, AMA1 RON2 block 8%, Shiga inhibitor 48* and SARS PLP yeast -3%.
For CC1CCCN(S(=O)(=O)c2ccc(C(=O)Nc3ccccc3-c3nc4ccccc4[nH]3)cc2)C1 (stereo not drawn) the results were Cycloheximide cs -9, AmpC detergent 7%, AmpC inh no detg -19%, AMA1 RON2 block -2%, Shiga inhibitor -9 and SARS PLP yeast -14%.

Assay outcomes deposited in PubChem by National Center for Advancing Translational Sciences (NCATS).
